Measured potencies and affinities stand elsewhere. The source made the active and inactive calls. The rule behind the calls is not given here.
Assay: VEEV TC-83 cytopathic effect inhibitors, confirmation, cell-based, TC-83 strain, set 8 (AID 651917)
Settings: VEEV TC-83 infected cells; series mostly up to 25 µM; inhibition: at the top concentration

SMILES | inhibition
CN(C)c1ccc(-n2c(CN3CCNCC3)nc3ccc([N+](=O)[O-])cc3c2=O)cc1 | 46.6% (inactive)
CCN1CCN(Cc2nc3ccc(S(=O)(=O)O)cc3c(=O)n2-c2ccccc2)CC1 | -0.9% (inactive)
CCN1CCN(Cc2nc3ccc([N+](=O)[O-])cc3c(=O)n2C)CC1 | 2.33% [at 50 µM] (inactive)
O=c1nc(Nc2ccccc2OCc2ccccc2)sc2ncccc12 | 6.97% (inactive)
CCN1CCN(Cc2nc3c([N+](=O)[O-])cccc3c(=O)n2-c2ccccc2)CC1 | -3.57% (inactive)
CCN1CCN(CC2Nc3ccc([N+](=O)[O-])cc3C(=O)N2c2ccccc2F)CC1 (stereo not drawn) | 7.2% (inactive)
CCN1CCN(Cc2nc3ccc(C(=O)O)cc3c(=O)n2-c2ccccc2)CC1 | -5.4% (inactive)
CCN1CCN(c2nc3ccc([N+](=O)[O-])cc3c(=O)n2-c2ccccc2)CC1 | 4.2% (inactive)
COc1ccccc1-n1c(CN2CCNCC2)nc2ccc([N+](=O)[O-])cc2c1=O | 5.2% (inactive)
O=c1nc(Nc2ccc(F)cc2)sc2ncccc12 | -1.5% (inactive)
CCN(CC)c1nc(=O)c2cccnc2s1 | -1.73% [at 50 µM] (inactive)
COc1ccc(Nc2nc(=O)c3cccnc3s2)cc1 | -2.13% [at 50 µM] (inactive)
CCN1CCN(Cc2nc3ccc(-c4cccnc4)cc3c(=O)n2-c2ccccc2)CC1 | 7.6% (inactive)
O=c1nc(NC2CCNCC2)sc2ncccc12 | -6.83% (inactive)
O=c1nc(N2CCN(Cc3ccccc3)CC2)sc2ncccc12 | -2.53% (inactive)
CN(C)c1cccc(-n2c(CN3CCNCC3)nc3ccc([N+](=O)[O-])cc3c2=O)c1 | 2.5% (inactive)
Cc1cccc(C)c1Nc1nc(=O)c2cccnc2s1 | -1.13% (inactive)
O=c1nc(Nc2ccc(CCc3ccccc3)cc2)sc2ncccc12 | -2.33% [at 50 µM] (inactive)
O=c1nc(Nc2ccc(OCc3ccccc3)cc2)sc2ncc([N+](=O)[O-])cc12 | -1.13% (inactive)
CCN1CCN(Cc2nc3ccc(-c4nn[nH]n4)cc3c(=O)n2-c2ccccc2)CC1 | -1.1% [at 50 µM] (inactive)
CCN1CCN(Cc2nc3ncccc3c(=O)n2-c2ccccc2)CC1 | -1.77% (inactive)
O=C1CN(Cc2nc3ccc([N+](=O)[O-])cc3c(=O)n2-c2ccccc2F)CCN1 | -1.4% [at 50 µM] (inactive)
CCN1CCN(Cc2nc3ccc([N+](=O)[O-])cc3c(=O)n2Cc2ccccc2)CC1 | -2% [at 50 µM] (inactive)
